Screening data as filed in PubChem BioAssay.
MARV entry inh = Marburg virus entry inhibition; Potency, µM (titrated, usually from 49.2 µM), without a hit: at the top dose activity change, negative = inhibition, hits mostly inhibitors; Marburg virus pseudotype entry/binding inhibition, cell-based; 18,000 tested, 6.5% active; AID 720532
LASV entry inh = inhibitors of Lassa virus binding or entry into cells; Lassa virus pseudotyped entry inhibition, cell-based qHTS; Potency, µM (series often up to 49.2 µM), without a hit: top-dose activity change, negative = inhibition, hits mostly inhibitors; 18,000 tested, 4.1% active; AID 720533
* marks the source's active call; other numbers are inactive results; ? = inconclusive; / = no result shown; ! = a repeat was not active; [ ] = another dose, or the depositor's remark. An excerpt weighted towards active compounds, which were near 8.6% of everything screened. The call rests on the fitted dose curve; tested in HEK293 cells. On the % scale 0 is the no-effect control and ±100 the full control effect; potency means the concentration at half of the fitted maximal effect.

SMILES	MARV entry inh	LASV entry inh
CCN1CCCC1CNC(=O)c1cnn(-c2nccc(-c3cc4ccccc4o3)n2)c1C1CC1 (stereo not drawn)	?	-18%
FC(F)(F)CNc1nccc(-c2cnn3ncccc23)n1	-4%	/
O=C(O)c1ccc2[nH]cc(CCCCN3CC=C(c4ccccc4)CC3)c2c1	?	-4%
O=C(Nc1cccc(N2CCC(NCc3cnn(-c4cccc(F)c4)c3)CC2)c1)c1ccncc1	2.5µM*	7%
Clc1ccc(C[n+]2cc(-c3ccccc3)n3c2CCCCC3)c(Cl)c1	8.9µM*	?
O=C(CSc1ncccn1)NCC1Cc2cccc(-c3ncccn3)c2O1 (stereo not drawn)	141µM*	-5%
CN(C)Cc1ccccc1	8%	-16%
CC(=O)OC1CC(OC(C)=O)[C@]2(C)C(CC(OC(C)=O)[C@]3(C)C2CC[C@@]2(C)C(c4ccoc4)C(=O)C4O[C@]432)C1(C)C (stereo partly drawn)	16µM*	-16%
COC(=O)C1(C)C2CC(C)C(c3ccccc32)N1C(=O)C(F)(F)F (stereo not drawn)	-9%[8.59 µM]	/
COc1cc(C(CC2=CCCCC2)NC(=O)C(F)(F)F)cc(OC)c1OC (stereo not drawn)	1%[8.59 µM]	-21%[8.59 µM]
COc1ccccc1C1CN(Cc2c(C)nc3sccn23)Cc2ccccc2O1 (stereo not drawn)	-10%	-12%
COC(=O)CC=C[C@@H](C)[C@H](OC)c1ccccc1Br	0.6µM*!	?
CC(C)=CCN1C(=O)[C@@]2(CC(C)=CC[C@@H](COc3ccccc3)O2)c2ccccc21	3%[8.59 µM]	-17%[8.59 µM]
CCCCCCCCCCCCC[N+](C)(C)Cc1ccccc1	8.9µM*	18µM*
C[C@]12CCC3C(CC[C@]4(O)C[C@@H](O)CC[C@]34C=O)[C@@]1(O)CC[C@@H]2C1=CC(=O)OC1 (stereo partly drawn)	?	1µM*
COc1cc(Nc2ncc(-c3ccccc3)o2)cc(OC)c1	58%	110%
COC(=O)N1C2CC(=O)O[C@H]3c4cc5c(cc4[C@]1(C)[C@@]3(Br)c1ccccc12)OCO5	8%[8.59 µM]	13%[8.59 µM]
CN1CCN(C2=Nc3cc(F)ccc3Cc3ccccc32)CC1	?	-10%
COc1cc(OC)c(CN2CCOc3ccc(CN4CCC(O)CC4)cc3C2)c(OC)c1	14µM*	?
COc1cccc([C@H]2Oc3ccc(OC)cc3C(=NOC[C@@H](C)[C@H](OCc3ccccc3)C(C)C)[C@H]2O)c1	10%[8.59 µM]	11%[8.59 µM]
O=C1N(CC2CC2)c2cccc(Br)c2[C@@]12O[C@H](COc1ccccc1)CC1=CCCC12 (stereo partly drawn)	?	-7%[8.59 µM]
Cc1cc(C)c(OCc2cn(CC(=O)c3ccc(O)cc3)nn2)c(C)c1	11%	-22%
Cn1ccc2c(C=Cc3ccc(F)cc3)cc3c(c21)C1CCC3C1 (stereo not drawn)	-21%	-4%
COc1cc(C=NNc2ncnc3c2cnn3-c2ccccc2)ccc1O	14µM*	?
CC[C@H]1OC(c2ccccc2)[C@H](C)[C@H]2O[C@@H]2[C@@H]1C(=O)OC (stereo partly drawn)	-5%[8.59 µM]	-12%[8.59 µM]
SMILES	MARV entry inh	LASV entry inh
COc1ccc(NC(=O)c2ccc(-c3ccc(C)c4ccccc34)o2)cc1	14%	26%
CC(C)C[C@H]1C(=O)N2CCC[C@H]2[C@]2(O)O[C@](NC(=O)[C@@H]3C[C@@H]4c5cccc6[nH]cc(c56)C[C@H]4N(C)C3)(C(C)C)C(=O)N12	?	-15%
CC1CCN(CCCC(=O)c2ccc(F)cc2)CC1	-19%	-3%
COCC(C)NCc1cc2ccc(OC)cc2nc1N1CCN(c2ccc(F)cc2)CC1 (stereo not drawn)	11µM*	?
CSc1ccc(CN2CCOc3ccc(CN4CCCCC4CO)cc3C2)cc1 (stereo not drawn)	?	-6%
COc1ccc2c(c1)[C@@H](NC(=O)C(F)(F)F)C1CCCCC21c1ccccc1 (stereo partly drawn)	-4%[8.59 µM]	5%[8.59 µM]
O=C(Nc1ccccc1)OCC(CN1CCCCC1)OC(=O)Nc1ccccc1 (stereo not drawn)	13µM*	-13%
Cc1cc2c(nc1C)CCCCN2C[C@H](C)ON=C[C@@H](C)[C@H](OCc1ccccc1)C(C)C	?	-19%[8.59 µM]
CC(C)=CCc1c2c(c3occ(-c4ccc(O)cc4)c(=O)c3c1O)C=CC(C)(C)O2	22µM*	?
CN1CCCN(C(c2ccccc2)c2ccc(Cl)cc2)CC1 (stereo not drawn)	7.1µM*	22µM*
CC(C)=CCCC(C)=CCON=C1C[C@@H](O)[C@@H](O)[C@@H]2[C@H]3C(=O)N(C[C@@H]4CCCO4)C(=O)[C@@H]3CC[C@H]12	22%[8.59 µM]	-17%[8.59 µM]
C#CCNC(=O)[C@H]1C=C(OC)C(=O)C[C@H](c2ccccc2)[C@H]1C	8%[8.59 µM]	-18%[8.59 µM]
Cc1nnc2n1-c1sc(CCC(=O)N3CCOCC3)cc1C(c1ccccc1Cl)=NC2	11%	-16%
CN1CC[C@@]2(c3cccc(O)c3)Cc3nc4ccccc4cc3C[C@H]2C1	18µM*	-4%
O=C1C[C@@H](c2ccc(O)cc2)Oc2cc(O)cc(O)c21	21%[17.8 µM]	31%[17.8 µM]
C/C1=C2N=C(/C=C3N=C(/C(C)=C4\[N-]C(C(CC(N)=O)C4(C)CCC(=O)NCC(C)OP(=O)([O-])OC4C(CO)OC(n5cnc6cc(C)c(C)cc65)C4O)C4(C)N=C1C(CCC(N)=O)C4(C)CC(N)=O)C(CCC(N)=O)C\3(C)C)C(CCC(N)=O)C/2(C)CC(N)=O.[CH3-].[Co+3] (stereo not drawn)	3.2µM*	2.5µM*
C[N+](C)(CCOc1ccccc1)Cc1cccs1	13%	-17%
CC(=O)OC[C@H]1O[C@H](CC=NO[C@@H](C)CN2CCCc3nc(C)c(C)cc32)C=C[C@@H]1OC(C)=O	9%[8.59 µM]	-2%[8.59 µM]
ON=C1CCc2cc(-c3nc(C4CCNCC4)[nH]c3-c3ccncc3)ccc21	-3%	59%
CCN(CC)CCNC(=O)c1ccc(NS(C)(=O)=O)cc1	1%	0%
CN1C[C@H](CNC(=O)OCc2ccccc2)C[C@@H]2c3cccc4c3c(cn4C)C[C@H]21	14µM*!	?
Cc1nc2cc(NC(=O)[C@@H]3C[C@@H](Sc4ccccn4)CN3Cc3cccc(Cl)c3)ccc2s1	-29%	-11%
O=S(=O)(c1cccc2c(Cl)cccc12)N1CCCNCC1	8.9µM*	?
COC(=O)C1=C(C)N(Cc2ccccc2)C(=NCCc2cccs2)NC1c1cccc(C(F)(F)F)c1 (stereo not drawn)	?	-11%[8.59 µM]
c1ccc2sc(C3(N4CCCCC4)CCCCC3)cc2c1	11µM*	?
SMILES	MARV entry inh	LASV entry inh
O=C(CCCN1CCC(n2c(=S)[nH]c3ccccc32)CC1)c1ccc(F)cc1	?	-20%
C=CC1CC2C=CCS[P@@](=O)(O1)O2 (stereo partly drawn)	4%	-5%
c1ccc2c(c1)Sc1ccccc1N2CCN1CCCC1	?	-28%
Cc1ccccc1C(OCCN(C)C)c1ccccc1 (stereo not drawn)	?	-24%
CC(CCN1CCCCc2nc(C)c(C)cc21)=NO[C@@H](C)CN1CCCCc2nc(C)c(C)cc21	6%[8.59 µM]	/
Cn1cnc2c(F)c(Nc3ccc(Br)cc3Cl)c(C(=O)NOCCO)cc21	8%	9%
CC(C)[C@H]1c2ccc(F)cc2CC[C@@]1(CCN(C)CCCc1nc2ccccc2[nH]1)OC(=O)C1CC1	8.9µM*	?
COc1ccc2ncn(-c3cc(OC(C)c4ccccc4C(F)(F)F)c(C(N)=O)s3)c2c1 (stereo not drawn)	0.89µM*	?
Nc1ncnc2c1ncn2C1OC(CO)C(O)C1O (stereo not drawn)	5%	0%
CCN(CC)CCNC(C(=O)OCCC(C)C)c1ccccc1 (stereo not drawn)	?	-10%
CCOC(=O)c1ccc(OC(=O)CCCCCN=C(N)N)cc1	38%[17.8 µM]	-2%[17.8 µM]
CC[C@@]12CCCN3CCc4c(n(c5ccccc45)[C@](O)(C(=O)OC)C1)[C@H]32	?	-8%
O=S1(=O)c2cccc(Cl)c2OC[C@H](c2ccccc2)N1Cc1cccc(Cl)c1	?	-17%
